Dicer processing = inhibitors of human Dicer processing of pre-microRNA; z-score at 25 µM; Q9UPY3; actives 6% (n = 47,000); AID 1347074; cat-ELCCA pre-miR-21 Dicer processing, chemiluminescence; stronger effect = higher value; in the data active means z-score above about 3, passing the limit was not always enough;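 further: plate controls were vehicle for no effect and no enzyme for full effect; higher signal means more uncleaved substrate so more Dicer inhibition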
Starred values were filed as active, the others as inactive. The sample as a whole holds a higher share of hits than the screen did.

Results for Cc1nc2ccccc2c(=O)n1-c1ccc(Br)cc1 ?
Dicer processing: -0.44

How did Fc1ccc(CNC2CN3CCC2CC3)cc1 (stereo not given) do in these assays?
Dicer processing: 3.1*

What do the screens show for `CN(C)C(=O)Oc1nnc(SCc2ccccc2)n1-c1cccc(Cl)c1`?
Dicer processing: -0.56

Results for Cc1cc(NC(=O)C(Cl)(Cl)Cl)ccc1Br ?
Dicer processing: 1

What do the screens show for `CN1C(=O)CN=C(c2ccccc2)c2ccccc21`?
Dicer processing: 1.2

Results for C[C@@]12C[C@H](O)CCN1CCc1ccccc12 ?
Dicer processing: 0.35

Results for CCc1ccc(CNCCc2ccc3c(c2)OCO3)cc1 ?
Dicer processing: 0.83

How did Oc1ccc(Br)cc1CN1CCN(Cc2cccc(F)c2)CC1 do in these assays?
Dicer processing: 7*

Results for CC1CN=C(Nc2cccc(C(F)(F)F)c2)S1 (stereo not given) ?
Dicer processing: 0.02

What do the screens show for `C=CCc1cc(C)cc(-n2nc3ccccc3n2)c1O`?
Dicer processing: 1.1

What do the screens show for `CC(=O)Nc1ccc(C#N)c(C(F)(F)F)c1`?
Dicer processing: 5.6*

How did S=C1NC2=C(CCc3ccccc32)C(c2cccnc2)N1 (stereo not given) do in these assays?
Dicer processing: -0.78

How did CN(C)C(=O)Oc1noc2ccc(Cl)cc12 do in these assays?
Dicer processing: 0.46

Results for c1ccc(OC[C@@H]2CCCN3CCCCC23)nc1 (stereo not given in full) ?
Dicer processing: -0.38

How did Clc1ccc(CN2CCN(Cc3ccc4c(c3)OCO4)CC2)cc1 do in these assays?
Dicer processing: -1.7

How did CCOc1ccc(Br)cc1/C=C(\C)[N+](=O)[O-] do in these assays?
Dicer processing: -1

Results for CNc1ccc(Br)cc1C(=O)c1ccc(Cl)cc1 ?
Dicer processing: -2.1

How did Cc1ccc(S(=O)(=O)N2CCCCC2c2cccnc2)cc1 (stereo not given) do in these assays?
Dicer processing: -0.61

Results for CCOC(=O)C1=C(C)OC(N)=C(C#N)C12C(=O)Nc1ccccc12 (stereo not given) ?
Dicer processing: 2.2

How did CC(C)Oc1ccc(C2SCC(=O)Nc3c2c(=O)[nH]n3C2CCOC(C)(C)C2)cc1 (stereo not given) do in these assays?
Dicer processing: -1.9

Results for Fc1cccc(CN2CCN(Cc3ccccc3Cl)CC2)c1 ?
Dicer processing: 6.4*

How did O=C(Cn1cc(C(=O)c2ccccc2)c2ccccc21)NCc1ccc2c(c1)OCO2 do in these assays?
Dicer processing: 3.5*

How did O=C(NC(=S)Nc1cc(C(F)(F)F)cc(C(F)(F)F)c1)Oc1ccccc1 do in these assays?
Dicer processing: -1.1

What do the screens show for `Fc1cccc(Cl)c1CN1CCN(Cc2c(F)cccc2Cl)CC1`?
Dicer processing: -3.9

How did NCCCNc1ccc([N+](=O)[O-])c2cccnc12 do in these assays?
Dicer processing: 0.82

What do the screens show for `CC12CCC3C4CCC(=O)C=C4CCC3C1CC[C@]2(C)O` (stereo not given in full)?
Dicer processing: -0.7

What do the screens show for `COCc1cc(=O)oc2cc(OC(=O)N(C)C)ccc12`?
Dicer processing: 1.1

How did CCOC(=O)C1=C(N)OC(C)=C(C(C)=O)C12C(=O)Nc1ccccc12 (stereo not given) do in these assays?
Dicer processing: -0.68

How did Cc1cccc(NC2=NCC(C)S2)c1 (stereo not given) do in these assays?
Dicer processing: -0.23

Results for CCOc1ccccc1Oc1coc2cc(OC(=O)N(C)C)ccc2c1=O ?
Dicer processing: 3.4*

What do the screens show for `O=C1NC(=O)C(O)(c2c[nH]c3ccccc23)C(=O)N1`?
Dicer processing: 1.1

Results for Clc1cccc(CN2CCN(Cc3cccc(Br)c3)CC2)c1 ?
Dicer processing: 1.3

Results for FC(F)(F)c1ccc(N2CCNCC2)nc1 ?
Dicer processing: -0.41

How did CC1(C)CN=C(NCc2ccccn2)S1 do in these assays?
Dicer processing: 4*

Results for Clc1cccc(CN2CCN(Cc3ccc4c(c3)OCO4)CC2)c1 ?
Dicer processing: -0.43

How did CCCCCCn1c(N)c(C(=O)OC)c2nc3ccccc3nc21 do in these assays?
Dicer processing: -0.6

What do the screens show for `O=c1oc2ccccc2c2c1C(c1cccc([N+](=O)[O-])c1)c1c(c3ccccc3oc1=O)O2`?
Dicer processing: -0.29

What do the screens show for `Cc1ccc2[nH]c(=S)n(-c3ccccc3F)c(=O)c2c1`?
Dicer processing: 5.3*

How did Cc1ccc(-n2c(=S)[nH]c3cccc(F)c3c2=O)cc1C do in these assays?
Dicer processing: 1.8

Results for CC12CC[C@@H](O)CC1=CC[C@@H]1C2CCC2(C)C(=O)CC[C@@H]12 (stereo not given in full) ?
Dicer processing: 2.4

How did COc1ccc(OC)c(NC2=NCCS2)c1 do in these assays?
Dicer processing: 3.1*

How did CC1(C)Cc2nc(N3CCCC3)c(C#N)cc2CS1 do in these assays?
Dicer processing: 1.6

Results for CN(C)C(=O)Oc1ccc2c(=O)c(Oc3ccccc3Br)c(C(F)(F)F)oc2c1 ?
Dicer processing: 1.6

How did Clc1cccc(NC2=NCCS2)c1Cl do in these assays?
Dicer processing: 3.6*

Results for Cc1oc2cc(OC(=O)N(C)C)ccc2c(=O)c1Oc1ccccc1Br ?
Dicer processing: 1.2

How did CCOC(=O)C1=C(N)Oc2c(c(=O)oc3ccccc23)C1c1ccc(OC)cc1 (stereo not given) do in these assays?
Dicer processing: 3*

How did COc1cccc(CNC2CN3CCC2CC3)c1OC (stereo not given) do in these assays?
Dicer processing: -1.2

Results for COc1cc(-n2c(SC)nc3ccccc3c2=O)c(OC)cc1Cl ?
Dicer processing: 0.26

What do the screens show for `CC(C)N1CCC(n2nnc3ccccc32)CC1`?
Dicer processing: -1.2

What do the screens show for `COc1cccc(Oc2c(C)oc3cc(OC(=O)N(C)C)ccc3c2=O)c1`?
Dicer processing: -0.47

What do the screens show for `CCOC(=O)C1=C(N)Oc2c(c(=O)oc3ccccc23)C1c1ccccc1` (stereo not given)?
Dicer processing: 6.5

Results for C=C(C)Cc1c(COC)nc(-c2ccc(C)c(Cl)c2)nc1OC(=O)N(C)C ?
Dicer processing: 6.5

Results for CC1CC(O)(c2ccccc2)C(C)CN1C (stereo not given) ?
Dicer processing: 3.6*

What do the screens show for `COCc1cc(OC(=O)N(C)C)nc(-c2cccc(C)c2)n1`?
Dicer processing: 0.37

Results for CCc1ccccc1-n1c(=S)[nH]c2ccccc2c1=O ?
Dicer processing: -0.47

Results for CC12CCC3C4CCC(=O)C=C4CCC3C1CCC2=O (stereo not given) ?
Dicer processing: -1.8

What do the screens show for `CC(C)C1(C)N=C(c2ncccc2C(=O)O)NC1=O` (stereo not given)?
Dicer processing: 3.2*

Results for CC1(C)C2CCC1(C)C(N1CCNCC1)C2 (stereo not given) ?
Dicer processing: 2.1

How did O=c1c2ccccc2nc(/C=C/c2ccco2)n1-c1cccc(O)c1 do in these assays?
Dicer processing: 2.2

What do the screens show for `Cc1nc2c(Br)cc(Br)cc2c(=O)n1-c1cccc(C(F)(F)F)c1`?
Dicer processing: -0.26

What do the screens show for `O=c1c2ccccc2nc(/C=C/c2ccccc2F)n1-c1ccccc1`?
Dicer processing: 6*

Results for O=C(CNc1ccc(-c2ccccc2)cc1)Nc1ccc(Cl)cc1C(=O)c1ccccc1Cl ?
Dicer processing: -0.56

Results for Oc1ccc(Br)cc1CN1CCN(Cc2ccc(F)cc2)CC1 ?
Dicer processing: 3.3*

What do the screens show for `CCCc1cc(OC(=O)N(C)C)nc(-c2cccc(C)c2)n1`?
Dicer processing: -0.07

What do the screens show for `Cc1cc(C)c(NC2=NCCS2)c(C)c1`?
Dicer processing: -0.62

Results for c1ccc(CCNCc2ccc3c(c2)OCO3)cc1 ?
Dicer processing: -0.43

Screening data (PubChem BioAssay)
